The record followed here is the supplement of paper PMC4022240.

± gives the standard deviation.

Assay in all cases: peptide microarray binding signal (635 nm), min-max normalized on array (fraction of array maximum); higher = stronger binding
Holding throughout (conditions): peptide region: Unmod H4 variant

The target of test [1] is T1, HaloTag-ATRX ADD domain (163-292).
T1 chain: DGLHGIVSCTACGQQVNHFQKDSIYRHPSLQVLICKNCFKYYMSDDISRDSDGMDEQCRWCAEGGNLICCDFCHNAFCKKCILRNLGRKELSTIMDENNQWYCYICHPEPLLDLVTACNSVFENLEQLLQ
The gist of the method:
(§1)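 An Axon GenePix 4000B scanned the arrays at 635 nm for signal and at 532 nm to catch misprints. Those arrays held histone 13-mer peptide–cellulose conjugates printed in triplicate on nitrocellulose with a Cy3 tracer, blocked overnight at 4°C and probed for 1 h at 4°C with biotin-labelled HaloTag reader fusions (10 nM to 1 μM) plus streptavidin-Alexa Fluor 647 or with rabbit histone antibodies (1:10,000 to 1:2,000) plus anti-rabbit Alexa 647. Each binding signal is a triplicate-spot mean intensity, scaled min-max within its library.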

For test [2], the target named is HaloTag-ING2 PHD (mouse Ing2 200-280). The method, boiled down:
as §1

The target in test [3] is anti-H3K4me3 antibody ab8580. The gist of the method: as §1
Test [4] addresses anti-H3K9me3 antibody ab8898. The method, boiled down:
as §1

[5] abbreviates: binder concentration: 1:2,000 dilution.
Where [6] appears, read: binder concentration: 1:10,000 dilution.

Consider YEETRGVLKVFLE [Unmod H4 variant Y E E T R G V L K V F L E], for which the “peptide microarray binding signal” value was determined as 0.00188 ± 2.3e-05 in test [1] (binder concentration: 50 nM); 0.00157 in test [1] (binder concentration: 500 nM); 0.00197 ± 3e-05 in test [2] (binder concentration: 10 nM); 0.001913 ± 1.9e-05 in test [2] (binder concentration: 100 nM); 0.00123 ± 0.00021 in test [3] (setting [5]); 0.000742 in test [3] (setting [6]). For the same molecule, the “peptide microarray binding signal” value in test [4] (setting [5]) came to 0.000287 ± 2.9e-06; in test [4] (setting [6]) it was 0.000807 ± 2.5e-05.
Regarding AKRKTVTAMDVVY [Unmod H4 variant A K R K T V T A M D V V Y], the “peptide microarray binding signal” value in test [1] (binder concentration: 50 nM) came out at 0.00693 ± 0.00037; in test [1] (binder concentration: 500 nM), 0.0206 ± 0.0015; in test [2] (binder concentration: 10 nM), 0.00609 ± 0.00018; in test [2] (binder concentration: 100 nM) it was 0.0129 ± 0.0003; in test [3] (setting [5]) it was 0.00104 ± 3.5e-05; in test [3] (setting [6]) it was 0.001484 ± 1.4e-05. In addition, the “peptide microarray binding signal” value amounted to 0.000604 ± 2e-05 in test [4] (setting [5]) and 0.00104 ± 1.1e-05 in test [4] (setting [6]).
As to TYTEHAKRKTVTA [Unmod H4 variant T Y T E H A K R K T V T A], the “peptide microarray binding signal” value stood at 0.0167 ± 0.0088 in test [1] (binder concentration: 50 nM); 0.0332 ± 0.0014 in test [1] (binder concentration: 500 nM); 0.00901 ± 0.00035 in test [2] (binder concentration: 10 nM); 0.0293 ± 0.0034 in test [2] (binder concentration: 100 nM); 0.00155 ± 0.00011 in test [3] (setting [5]); 0.0024 ± 0.00014 in test [3] (setting [6]). In addition, the figures for the “peptide microarray binding signal” value in test [4] (setting [5]) and in test [4] (setting [6]) were 0.00104 ± 3.8e-05 and 0.00202 ± 8.6e-05, respectively.
Consider FLENVIRDAVTYT [Unmod H4 variant F L E N V I R D A V T Y T], for which the “peptide microarray binding signal” value was found to be 0.0144 ± 0.0008 in test [1] (binder concentration: 50 nM); 0.0404 ± 0.01 in test [1] (binder concentration: 500 nM); 0.00901 ± 0.0012 in test [2] (binder concentration: 10 nM); 0.0294 ± 0.011 in test [2] (binder concentration: 100 nM); 0.00381 ± 0.00074 in test [3] (setting [5]); 0.00519 ± 0.00068 in test [3] (setting [6]). The “peptide microarray binding signal” value in test [4] (setting [5]) was 0.00331 ± 0.00056; in test [4] (setting [6]), 0.0034 ± 0.00025.
On to ISGLIYEETRGVL [Unmod H4 variant I S G L I Y E E T R G V L], for which the “peptide microarray binding signal” value in test [1] (binder concentration: 50 nM) amounted to 0.00266 ± 3.1e-05; in test [1] (binder concentration: 500 nM), 0.00776 ± 0.0036; in test [2] (binder concentration: 10 nM), 0.00233 ± 7.4e-05; in test [2] (binder concentration: 100 nM), 0.00319 ± 0.00013; in test [3] (setting [5]) it was 0.00109 ± 5.1e-05; in test [3] (setting [6]), 0.00114 ± 1.2e-05. The “peptide microarray binding signal” value turned out to be 0.0004228 ± 4.1e-06 in test [4] (setting [5]) and 0.000807 ± 1.5e-05 in test [4] (setting [6]).
For the molecule IRDAVTYTEHAKR [Unmod H4 variant I R D A V T Y T E H A K R], the “peptide microarray binding signal” value in test [1] (binder concentration: 50 nM) worked out at 0.0385 ± 0.0035; in test [1] (binder concentration: 500 nM) it was 0.0711 ± 0.01; in test [2] (binder concentration: 10 nM), 0.0251 ± 0.0019; in test [2] (binder concentration: 100 nM), 0.0444 ± 0.0047; in test [3] (setting [5]), 0.00429 ± 0.00052; in test [3] (setting [6]), 0.00913 ± 0.0018. The “peptide microarray binding signal” value in test [4] (setting [5]) was 0.00497 ± 9e-05; in test [4] (setting [6]), 0.00577 ± 8e-05.
Regarding GVLKVFLENVIRD [Unmod H4 variant G V L K V F L E N V I R D], the “peptide microarray binding signal” value in test [1] (binder concentration: 50 nM) was 0.00223 ± 6.3e-05; in test [1] (binder concentration: 500 nM), 0.00281 ± 0.00014; in test [2] (binder concentration: 10 nM), 0.00388 ± 0.00015; in test [2] (binder concentration: 100 nM) it was 0.00269 ± 6.7e-05; in test [3] (setting [5]), 0.00174 ± 0.00026; in test [3] (setting [6]), 0.00097 ± 2e-05. The “peptide microarray binding signal” value in test [4] (setting [5]) amounted to 0.00125 ± 0.00016; in test [4] (setting [6]), 0.00098.
